The values that follow come from paper PMC7862700, “An all-to-all approach to the identification of sequence-specific readers for epigenetic DNA modifications on cytosine”.

Common to all, as to assay: DAPPL (digital affinity profiling via proximity ligation, sequencing); 10 mM Tris-HCl pH 7.5, 50 mM NaCl, 1 mM DTT, 4% glycerol, room temperature, 30 min; GST-TFs on glutathione beads, 16-mer random dsDNA library, 0.1% formaldehyde crosslink after washing; high values mean tight binding
For one assay, the target named is T1, FEV (Homo sapiens, UniProt Q99581 1-238).
T1 sequence: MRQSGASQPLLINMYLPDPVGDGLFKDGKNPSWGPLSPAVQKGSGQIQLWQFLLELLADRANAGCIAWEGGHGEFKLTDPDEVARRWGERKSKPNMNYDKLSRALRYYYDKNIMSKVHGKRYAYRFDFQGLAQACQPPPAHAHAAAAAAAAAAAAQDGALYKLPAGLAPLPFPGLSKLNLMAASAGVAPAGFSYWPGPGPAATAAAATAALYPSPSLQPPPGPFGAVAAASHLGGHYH
Particulars: protein: recombinant; tags: N-terminal GST; dsDNA, one strand shown. In outline:
(§1)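 Human transcription factors carrying a GST fusion were produced in yeast, bound to glutathione beads, tagged with DNA barcodes and pooled together with a tag-only sample. Each pool was held with 200 nmole of a random double-stranded 16-mer DNA library in Tris/NaCl/DTT/glycerol buffer for 30 min at room temperature, then washed, crosslinked in 0.1% formaldehyde, proximity-ligated with BsaI/T4 ligase (1 h, 37 °C), PCR-amplified and sequenced on an Illumina NextSeq500. Binding signal is the read frequency of each hexamer for a given factor divided by its frequency in the tag-only sample.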

In another assay the target is ETV5 (Homo sapiens, UniProt P41161 1-510). Particulars: protein: recombinant; tags: N-terminal GST; dsDNA, one strand shown. Summed up:
as §1

The next assay has as its target HSF1 (Homo sapiens, UniProt Q00613 1-529). Particulars: protein: recombinant; tags: N-terminal GST; chain copies: 3; dsDNA, one strand shown. Summed up:
as §1

Another assay deals with T2, SPIC (Homo sapiens, UniProt Q8N5J4 1-248).
T2 sequence: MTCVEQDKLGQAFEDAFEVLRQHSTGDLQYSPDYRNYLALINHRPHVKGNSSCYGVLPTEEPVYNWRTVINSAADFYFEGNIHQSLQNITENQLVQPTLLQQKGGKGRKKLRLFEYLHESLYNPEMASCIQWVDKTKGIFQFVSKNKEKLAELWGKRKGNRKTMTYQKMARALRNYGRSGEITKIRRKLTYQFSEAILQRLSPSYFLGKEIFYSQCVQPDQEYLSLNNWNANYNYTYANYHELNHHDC
Particulars: protein: recombinant; tags: N-terminal GST; dsDNA, one strand shown. Summed up: as §1

The next assay concerns the target ELF4 (Homo sapiens, UniProt Q99607 1-663). The conditions noted are these: protein: recombinant; tags: N-terminal GST; dsDNA, one strand shown. Summed up:
as §1

Another assay has as its target T3, ELK4 (Homo sapiens, UniProt P28324-2 1-405).
T3 sequence: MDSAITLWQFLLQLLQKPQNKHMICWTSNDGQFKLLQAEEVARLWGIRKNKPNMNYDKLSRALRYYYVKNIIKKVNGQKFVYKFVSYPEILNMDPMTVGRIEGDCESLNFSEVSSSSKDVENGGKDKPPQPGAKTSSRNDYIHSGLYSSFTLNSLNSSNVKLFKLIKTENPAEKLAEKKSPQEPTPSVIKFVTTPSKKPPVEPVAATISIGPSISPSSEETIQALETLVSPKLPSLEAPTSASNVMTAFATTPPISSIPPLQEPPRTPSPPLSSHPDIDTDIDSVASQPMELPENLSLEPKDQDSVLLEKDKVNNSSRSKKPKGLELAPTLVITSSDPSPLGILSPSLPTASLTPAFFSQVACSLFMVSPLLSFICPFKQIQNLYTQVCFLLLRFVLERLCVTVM
The conditions noted are these: protein: recombinant; tags: N-terminal GST; dsDNA, one strand shown. In outline:
as §1

The target of a further assay is T4, ETV2 (Homo sapiens, UniProt O00321 1-342).
T4 sequence: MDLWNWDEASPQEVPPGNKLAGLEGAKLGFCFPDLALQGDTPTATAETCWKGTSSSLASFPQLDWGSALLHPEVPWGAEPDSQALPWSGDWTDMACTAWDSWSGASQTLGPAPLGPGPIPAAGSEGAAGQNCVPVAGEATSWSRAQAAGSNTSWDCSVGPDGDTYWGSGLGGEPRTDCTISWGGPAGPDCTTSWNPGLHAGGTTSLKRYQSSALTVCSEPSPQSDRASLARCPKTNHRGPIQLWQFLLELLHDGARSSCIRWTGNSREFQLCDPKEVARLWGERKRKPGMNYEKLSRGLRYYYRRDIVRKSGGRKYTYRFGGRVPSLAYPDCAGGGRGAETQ
The conditions noted are these: protein: recombinant; tags: N-terminal GST; dsDNA, one strand shown. Summed up:
as §1

Another assay deals with T5, ELF3 (Homo sapiens, UniProt P78545 1-371).
T5 sequence: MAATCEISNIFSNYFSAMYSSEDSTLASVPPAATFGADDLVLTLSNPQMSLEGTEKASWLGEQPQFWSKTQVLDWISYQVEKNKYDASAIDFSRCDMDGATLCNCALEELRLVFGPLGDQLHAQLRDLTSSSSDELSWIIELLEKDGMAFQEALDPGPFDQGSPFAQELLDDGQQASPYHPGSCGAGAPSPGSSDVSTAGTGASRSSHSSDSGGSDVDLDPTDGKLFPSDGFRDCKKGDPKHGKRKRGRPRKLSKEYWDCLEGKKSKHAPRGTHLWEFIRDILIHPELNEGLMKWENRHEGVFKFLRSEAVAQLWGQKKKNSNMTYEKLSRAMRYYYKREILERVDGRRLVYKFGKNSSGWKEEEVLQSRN
The conditions noted are these: protein: recombinant; tags: N-terminal GST; dsDNA, one strand shown. In outline: as §1

The next assay deals with CRX (Homo sapiens, UniProt O43186 1-299). The conditions noted are these: protein: recombinant; tags: N-terminal GST; dsDNA, one strand shown. Summed up: as §1
Sequence of CRX (O43186 whole entry): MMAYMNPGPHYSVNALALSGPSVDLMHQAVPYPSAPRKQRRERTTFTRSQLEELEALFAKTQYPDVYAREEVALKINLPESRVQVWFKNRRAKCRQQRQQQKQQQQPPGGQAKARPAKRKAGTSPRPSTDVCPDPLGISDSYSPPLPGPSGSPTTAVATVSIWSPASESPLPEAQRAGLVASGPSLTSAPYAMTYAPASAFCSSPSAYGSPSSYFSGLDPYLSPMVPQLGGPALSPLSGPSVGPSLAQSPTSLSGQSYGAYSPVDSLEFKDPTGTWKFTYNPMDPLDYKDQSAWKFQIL
In another assay the target is ETV1 (Homo sapiens, UniProt P50549 1-477). Particulars: protein: recombinant; tags: N-terminal GST; dsDNA, one strand shown. Summed up:
as §1

For a further assay, the target named is T6, ERF (Homo sapiens, UniProt P50548 1-548).
T6 sequence: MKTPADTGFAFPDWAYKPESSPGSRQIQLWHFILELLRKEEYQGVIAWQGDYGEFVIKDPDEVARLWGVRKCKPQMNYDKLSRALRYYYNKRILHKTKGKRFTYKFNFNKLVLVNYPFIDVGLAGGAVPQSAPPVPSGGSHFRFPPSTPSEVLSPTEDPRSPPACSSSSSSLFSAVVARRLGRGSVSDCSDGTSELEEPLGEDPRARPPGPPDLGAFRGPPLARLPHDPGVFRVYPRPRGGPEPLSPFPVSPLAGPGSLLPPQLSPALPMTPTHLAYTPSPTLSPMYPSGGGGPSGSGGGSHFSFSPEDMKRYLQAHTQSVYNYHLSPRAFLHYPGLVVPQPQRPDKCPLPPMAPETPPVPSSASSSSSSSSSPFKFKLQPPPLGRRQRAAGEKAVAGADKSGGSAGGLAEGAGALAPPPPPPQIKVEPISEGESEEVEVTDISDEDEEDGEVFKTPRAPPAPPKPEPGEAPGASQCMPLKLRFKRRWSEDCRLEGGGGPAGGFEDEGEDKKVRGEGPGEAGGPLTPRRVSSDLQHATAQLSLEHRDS
Particulars: protein: recombinant; tags: N-terminal GST; dsDNA, one strand shown. Summed up:
as §1

A further assay addresses T7, ETV3L (Homo sapiens, UniProt Q6ZN32 1-361).
T7 sequence: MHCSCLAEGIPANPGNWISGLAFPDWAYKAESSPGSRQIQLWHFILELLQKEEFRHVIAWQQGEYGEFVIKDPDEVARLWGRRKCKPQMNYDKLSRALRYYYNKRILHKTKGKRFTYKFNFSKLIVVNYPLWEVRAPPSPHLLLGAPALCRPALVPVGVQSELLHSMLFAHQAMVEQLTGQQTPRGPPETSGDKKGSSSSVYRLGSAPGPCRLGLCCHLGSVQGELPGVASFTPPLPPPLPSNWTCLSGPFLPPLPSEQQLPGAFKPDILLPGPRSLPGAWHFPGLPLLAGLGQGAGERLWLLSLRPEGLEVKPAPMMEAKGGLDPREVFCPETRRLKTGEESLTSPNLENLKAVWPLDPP
Particulars: protein: recombinant; tags: N-terminal GST; dsDNA, one strand shown. Summed up:
as §1

For a further assay, the target named is T8, ETS2 (Homo sapiens, UniProt P15036 1-469).
T8 sequence: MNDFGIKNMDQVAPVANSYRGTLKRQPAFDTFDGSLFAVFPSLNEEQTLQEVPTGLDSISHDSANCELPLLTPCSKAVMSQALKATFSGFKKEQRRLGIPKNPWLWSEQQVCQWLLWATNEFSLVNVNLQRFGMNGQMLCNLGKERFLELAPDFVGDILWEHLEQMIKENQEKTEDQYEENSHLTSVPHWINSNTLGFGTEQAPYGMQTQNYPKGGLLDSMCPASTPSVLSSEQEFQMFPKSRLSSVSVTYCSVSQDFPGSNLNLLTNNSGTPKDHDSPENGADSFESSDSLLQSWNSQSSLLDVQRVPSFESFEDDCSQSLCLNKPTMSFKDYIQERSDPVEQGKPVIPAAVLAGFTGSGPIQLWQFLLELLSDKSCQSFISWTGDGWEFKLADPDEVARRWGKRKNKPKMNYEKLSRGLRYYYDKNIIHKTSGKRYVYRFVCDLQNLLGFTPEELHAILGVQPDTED
Particulars: protein: recombinant; tags: N-terminal GST; dsDNA, one strand shown. In outline: as §1

Another assay has as its target T9, SPDEF (Homo sapiens, UniProt O95238 1-335).
T9 sequence: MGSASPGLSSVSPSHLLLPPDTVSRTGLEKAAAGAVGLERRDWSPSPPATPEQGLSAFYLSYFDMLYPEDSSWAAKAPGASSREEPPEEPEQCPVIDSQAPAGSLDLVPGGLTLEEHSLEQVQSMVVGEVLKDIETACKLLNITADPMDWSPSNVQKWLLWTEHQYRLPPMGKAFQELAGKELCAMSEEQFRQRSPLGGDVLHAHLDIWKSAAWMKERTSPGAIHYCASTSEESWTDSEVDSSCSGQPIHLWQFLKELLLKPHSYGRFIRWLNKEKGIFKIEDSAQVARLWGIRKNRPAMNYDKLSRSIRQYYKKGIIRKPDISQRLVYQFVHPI
The conditions noted are these: protein: recombinant; tags: N-terminal GST; dsDNA, one strand shown. Summed up:
as §1

Another assay addresses T10, ETV7 (Homo sapiens, UniProt Q9Y603 1-341).
T10 sequence: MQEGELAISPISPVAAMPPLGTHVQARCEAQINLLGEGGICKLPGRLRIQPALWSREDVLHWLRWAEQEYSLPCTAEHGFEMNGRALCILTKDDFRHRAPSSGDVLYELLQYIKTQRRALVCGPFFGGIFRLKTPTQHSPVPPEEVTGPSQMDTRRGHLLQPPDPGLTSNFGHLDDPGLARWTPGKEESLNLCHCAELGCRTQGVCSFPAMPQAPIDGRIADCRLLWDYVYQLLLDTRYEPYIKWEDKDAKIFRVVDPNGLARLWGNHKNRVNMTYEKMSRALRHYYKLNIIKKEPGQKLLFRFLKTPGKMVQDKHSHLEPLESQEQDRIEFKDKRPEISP
The conditions noted are these: protein: recombinant; tags: N-terminal GST; dsDNA, one strand shown. In outline:
as §1

The target of a further assay is T11, ELF5 (Homo sapiens, UniProt Q9UKW6-2 1-255).
T11 sequence: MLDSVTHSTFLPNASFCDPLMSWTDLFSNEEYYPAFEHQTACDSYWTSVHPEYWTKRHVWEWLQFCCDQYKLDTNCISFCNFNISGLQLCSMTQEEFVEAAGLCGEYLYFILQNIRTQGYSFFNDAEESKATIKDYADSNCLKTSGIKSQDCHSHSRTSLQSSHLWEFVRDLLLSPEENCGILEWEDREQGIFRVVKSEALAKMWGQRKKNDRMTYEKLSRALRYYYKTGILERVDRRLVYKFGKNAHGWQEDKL
The conditions noted are these: protein: recombinant; tags: N-terminal GST; dsDNA, one strand shown. Summed up: as §1

The target in a further assay is T12, ETV3 (Homo sapiens, UniProt P41162-2 1-143).
T12 sequence: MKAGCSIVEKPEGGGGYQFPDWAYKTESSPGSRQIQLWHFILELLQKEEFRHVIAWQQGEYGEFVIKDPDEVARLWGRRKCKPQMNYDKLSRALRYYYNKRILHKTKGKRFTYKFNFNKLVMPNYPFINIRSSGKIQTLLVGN
The conditions noted are these: protein: recombinant; tags: N-terminal GST; dsDNA, one strand shown. In outline: as §1

The target in the next assay is ETV6 (Homo sapiens, UniProt P41212 1-452). Particulars: protein: recombinant; tags: N-terminal GST; dsDNA, one strand shown. Summed up:
as §1

Sequence of ETV6 (P41212 whole entry): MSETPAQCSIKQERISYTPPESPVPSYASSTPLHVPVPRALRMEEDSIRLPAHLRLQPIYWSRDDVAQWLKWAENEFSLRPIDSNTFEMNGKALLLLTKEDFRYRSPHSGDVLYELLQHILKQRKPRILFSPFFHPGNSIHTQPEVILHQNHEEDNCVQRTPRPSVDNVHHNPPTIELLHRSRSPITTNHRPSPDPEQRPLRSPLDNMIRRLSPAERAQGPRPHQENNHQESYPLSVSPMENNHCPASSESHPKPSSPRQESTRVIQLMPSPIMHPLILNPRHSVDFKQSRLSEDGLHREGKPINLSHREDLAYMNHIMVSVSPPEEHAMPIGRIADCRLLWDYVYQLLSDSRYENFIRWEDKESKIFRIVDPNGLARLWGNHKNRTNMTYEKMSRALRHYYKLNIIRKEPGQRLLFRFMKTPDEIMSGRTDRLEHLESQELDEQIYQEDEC
Sequence of HSF1 (Q00613 whole entry): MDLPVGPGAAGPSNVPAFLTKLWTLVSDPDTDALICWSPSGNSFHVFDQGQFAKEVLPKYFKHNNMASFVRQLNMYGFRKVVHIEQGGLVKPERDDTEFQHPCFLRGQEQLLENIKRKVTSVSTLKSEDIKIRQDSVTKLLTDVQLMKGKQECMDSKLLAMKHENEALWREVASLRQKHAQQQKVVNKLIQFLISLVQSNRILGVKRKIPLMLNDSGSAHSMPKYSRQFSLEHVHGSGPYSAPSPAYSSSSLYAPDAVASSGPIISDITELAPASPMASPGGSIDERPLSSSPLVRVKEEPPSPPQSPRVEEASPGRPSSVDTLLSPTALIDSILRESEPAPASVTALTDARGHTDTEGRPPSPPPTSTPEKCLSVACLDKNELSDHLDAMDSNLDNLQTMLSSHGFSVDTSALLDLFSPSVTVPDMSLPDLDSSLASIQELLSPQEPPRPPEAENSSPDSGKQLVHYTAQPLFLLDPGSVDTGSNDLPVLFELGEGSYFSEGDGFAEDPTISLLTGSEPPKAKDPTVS
Sequence of ELF4 (Q99607 whole entry): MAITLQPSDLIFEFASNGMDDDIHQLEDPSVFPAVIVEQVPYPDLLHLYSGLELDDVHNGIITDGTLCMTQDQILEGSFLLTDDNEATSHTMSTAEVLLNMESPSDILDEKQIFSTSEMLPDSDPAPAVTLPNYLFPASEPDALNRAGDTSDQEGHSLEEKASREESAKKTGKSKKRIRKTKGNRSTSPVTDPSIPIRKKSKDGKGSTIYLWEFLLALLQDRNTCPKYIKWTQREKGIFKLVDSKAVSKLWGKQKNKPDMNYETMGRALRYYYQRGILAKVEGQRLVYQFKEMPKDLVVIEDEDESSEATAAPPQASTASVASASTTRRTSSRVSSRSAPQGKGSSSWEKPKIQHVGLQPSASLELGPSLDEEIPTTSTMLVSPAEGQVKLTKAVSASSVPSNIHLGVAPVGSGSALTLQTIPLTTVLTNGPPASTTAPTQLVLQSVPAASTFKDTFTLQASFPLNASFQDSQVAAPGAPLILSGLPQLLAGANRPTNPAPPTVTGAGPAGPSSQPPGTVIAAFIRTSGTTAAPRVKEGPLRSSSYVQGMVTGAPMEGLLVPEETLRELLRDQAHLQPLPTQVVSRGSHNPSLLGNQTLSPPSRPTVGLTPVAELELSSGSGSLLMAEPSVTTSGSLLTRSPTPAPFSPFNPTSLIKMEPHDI
Sequence of ETV1 (P50549 whole entry): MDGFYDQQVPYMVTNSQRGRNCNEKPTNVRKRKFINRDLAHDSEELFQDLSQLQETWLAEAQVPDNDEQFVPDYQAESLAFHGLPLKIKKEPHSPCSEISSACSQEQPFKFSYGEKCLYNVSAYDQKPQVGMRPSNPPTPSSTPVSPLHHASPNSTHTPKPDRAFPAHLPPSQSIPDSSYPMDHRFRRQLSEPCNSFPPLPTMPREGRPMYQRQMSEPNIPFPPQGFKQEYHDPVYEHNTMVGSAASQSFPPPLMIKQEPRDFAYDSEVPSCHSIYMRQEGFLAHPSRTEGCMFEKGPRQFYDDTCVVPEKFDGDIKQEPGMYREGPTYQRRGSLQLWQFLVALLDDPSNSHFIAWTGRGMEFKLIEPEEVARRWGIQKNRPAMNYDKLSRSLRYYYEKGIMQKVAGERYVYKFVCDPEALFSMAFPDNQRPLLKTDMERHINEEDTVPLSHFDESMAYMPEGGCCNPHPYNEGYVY
Sequence of ETV5 (P41161 whole entry): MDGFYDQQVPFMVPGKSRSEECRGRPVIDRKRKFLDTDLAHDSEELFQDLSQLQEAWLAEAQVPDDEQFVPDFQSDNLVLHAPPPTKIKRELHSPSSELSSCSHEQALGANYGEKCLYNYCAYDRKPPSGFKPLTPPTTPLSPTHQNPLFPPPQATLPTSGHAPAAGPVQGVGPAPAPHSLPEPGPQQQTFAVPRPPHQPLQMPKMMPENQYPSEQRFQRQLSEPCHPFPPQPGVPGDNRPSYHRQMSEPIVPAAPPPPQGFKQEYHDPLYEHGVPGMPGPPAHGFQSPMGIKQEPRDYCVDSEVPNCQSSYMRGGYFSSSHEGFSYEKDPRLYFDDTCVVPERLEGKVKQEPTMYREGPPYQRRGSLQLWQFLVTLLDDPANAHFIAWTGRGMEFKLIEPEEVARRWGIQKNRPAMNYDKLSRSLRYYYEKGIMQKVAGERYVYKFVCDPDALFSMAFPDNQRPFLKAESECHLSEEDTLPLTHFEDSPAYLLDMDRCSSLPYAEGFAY

Consider TAACTA, for which the binding signal in the assay with FEV was 1.25 fold enrichment (6-mer frequency, TF over GST control); in the assay with ETV5, 1.29 fold enrichment (6-mer frequency, TF over GST control); with HSF1 it was 1.51 fold enrichment (6-mer frequency, TF over GST control); with SPIC, 1.36 fold enrichment (6-mer frequency, TF over GST control); with ELF4, 1.48 fold enrichment (6-mer frequency, TF over GST control); with ELK4 it was 1.26 fold enrichment (6-mer frequency, TF over GST control). Moreover, the binding signal with ETV2 is 1.49 fold enrichment (6-mer frequency, TF over GST control); in the assay with ELF3 it was 1.33 fold enrichment (6-mer frequency, TF over GST control); with CRX it was 1.87 fold enrichment (6-mer frequency, TF over GST control); with ETV1 it was 1.24 fold enrichment (6-mer frequency, TF over GST control); with ERF, 1.38 fold enrichment (6-mer frequency, TF over GST control); with ETV3L, 1.21 fold enrichment (6-mer frequency, TF over GST control). The binding signal was 1.4 fold enrichment (6-mer frequency, TF over GST control) with ETS2; 1.26 fold enrichment (6-mer frequency, TF over GST control) in the assay with SPDEF; 1.29 fold enrichment (6-mer frequency, TF over GST control) with ETV7; 1.3 fold enrichment (6-mer frequency, TF over GST control) in the assay with ELF5; 1.29 fold enrichment (6-mer frequency, TF over GST control) in the assay with ETV3; 1.36 fold enrichment (6-mer frequency, TF over GST control) in the assay with ETV6.
